Screening data: PubChem BioAssay, several laboratories
Most compounds without a hit are left out; they make up all but 3.3% or so of the library.
NR3A LBD binder – modulators (binders) of human NR3A ligand-binding domain; NR3A LBD differential scanning fluorimetry, Tm shift; 0% = protein alone, 100% = glycine-bound protein; Tm shift relative to glycine control, % at 25 µM; 340,000 tested, 2.5% active; AID 1259313;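 active means melting temperature shift of at least 10% of the positive control shift, at one fixed dose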
HGIII-sPLA2 inh – Blocks human group III sPLA2 activity; Q9NZ20; 370,000 tested, 0.56% active; QFRET BODIPY PC-A2 liposome hydrolysis, fluorescence; inhibition, % at 12.2 µM;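 active means inhibition above mean plus 3 SD of compounds lying within the high and low control bounds, cut at about 19% in these data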;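 further: 0% = median of test compound wells and 100% = no enzyme DMSO wells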
Target sequence (Q9NZ20 whole entry, looked up): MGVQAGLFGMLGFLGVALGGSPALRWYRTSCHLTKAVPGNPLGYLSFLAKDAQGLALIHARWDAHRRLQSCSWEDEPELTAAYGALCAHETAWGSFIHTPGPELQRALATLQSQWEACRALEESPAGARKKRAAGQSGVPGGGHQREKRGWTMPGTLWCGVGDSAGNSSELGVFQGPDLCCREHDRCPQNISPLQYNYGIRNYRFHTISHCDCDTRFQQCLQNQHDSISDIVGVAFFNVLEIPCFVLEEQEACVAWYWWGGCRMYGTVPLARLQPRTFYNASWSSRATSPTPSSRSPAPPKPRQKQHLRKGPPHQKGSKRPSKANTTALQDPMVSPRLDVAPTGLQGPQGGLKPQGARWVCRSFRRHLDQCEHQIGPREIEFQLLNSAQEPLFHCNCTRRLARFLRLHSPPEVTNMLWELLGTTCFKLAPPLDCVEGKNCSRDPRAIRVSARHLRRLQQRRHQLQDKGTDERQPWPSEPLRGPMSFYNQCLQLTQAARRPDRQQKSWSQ
UBC13 inh – human UBC13 polyubiquitination inhibition; P61088; UBC13 polyubiquitin chain formation, TR-FRET; inhibition, % at 20 µM; 330,000 tested, 0.47% active; AID 485273; in the data active means inhibition above about 45%, passing the limit was not always enough
SUMO HTRF inh – SUMOylation inhibition. HTRF SUMOylation assay, SAE1/SAE2 + UBC9, in vitro. P63279. AID 2006. 290,000 tested, 0.36% active. inhibition, % at 35 µM; in the data active means inhibition above about 50%, passing the limit was not always enough
Target sequence (P63279 whole entry, looked up): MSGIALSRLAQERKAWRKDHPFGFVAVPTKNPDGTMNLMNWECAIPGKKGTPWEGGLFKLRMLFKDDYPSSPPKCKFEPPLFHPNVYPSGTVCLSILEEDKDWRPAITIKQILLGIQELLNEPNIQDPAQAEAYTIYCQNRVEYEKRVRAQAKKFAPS
Casp3 UBC13 ctr – caspase-3 inhibition (UBC13 counter-screen); shares compounds with UBC13 inh; Recombinant caspase-3, Caspase-Glo 3/7 luminescence, 60 min; inhibition, % at 20 µM; 1,400 tested, 4% active;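 active means mean inhibition across replicates above about 26%, limit read from the data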;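 further: plate controls were DMSO with caspase-3 for no effect and DMSO wells lacking enzyme for full effect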
UBC13 conf – confirmation of human UBC13 polyubiquitin inhibitors; shares compounds with UBC13 inh; UBC13 polyubiquitination, TR-FRET, biochemical; inhibition, % at 10 µM; 1,400 tested, 68% active; AID 488859; in the data active means inhibition above about 45%
* marks the source's active call; other numbers are inactive results.

For CC1=CC(C)(C)n2c(O)c(N=NC(N)=S)c3cccc1c32 the results were NR3A LBD binder -12.5, HGIII-sPLA2 inh 9.9, UBC13 inh 75.9*, SUMO HTRF inh 3.6, Casp3 UBC13 ctr -0.7 and UBC13 conf 93.6*.
`CCCn1c2ccccc2c2nc3ccccc3nc21` gave NR3A LBD binder 5.9, HGIII-sPLA2 inh -4.4, UBC13 inh 46.6*, SUMO HTRF inh 11.4, Casp3 UBC13 ctr 5.2 and UBC13 conf 40.8.
NC1=NC[C@@H](Cc2ccc(O)cc2)N1CCc1cc(C(F)(F)F)cc(C(F)(F)F)c1 was read as NR3A LBD binder 1.8, HGIII-sPLA2 inh -6.0, UBC13 inh 64.0*, SUMO HTRF inh 16.1, Casp3 UBC13 ctr -4.0 and UBC13 conf 36.3.
O=C(CCCn1c(=S)[nH]c2ccsc2c1=O)NCCc1ccccc1 was read as NR3A LBD binder 0.2, HGIII-sPLA2 inh 7.5, UBC13 inh 55.6*, SUMO HTRF inh 7.3, Casp3 UBC13 ctr -3.6 and UBC13 conf inconclusive.
COc1ccccc1NC(=O)c1cc(S(=O)(=O)NCc2ccccc2)ccc1F was read as NR3A LBD binder -11.9, HGIII-sPLA2 inh -32.6, UBC13 inh 63.0*, SUMO HTRF inh -2.2, Casp3 UBC13 ctr 0.0 and UBC13 conf 74.8*.
Screening CCN(CC)CCOC(=O)c1ccc(NC(=O)c2cn(-c3ccccc3)nc2-c2cccs2)cc1 returned NR3A LBD binder 7.5, HGIII-sPLA2 inh -44.2, UBC13 inh 96.4*, SUMO HTRF inh -20.4, Casp3 UBC13 ctr -4.2 and UBC13 conf 111.4*.
Screening C=CCn1c(=NC(=O)c2cc(Cl)sc2Cl)sc2cc(S(N)(=O)=O)ccc21 returned NR3A LBD binder -436.8, HGIII-sPLA2 inh -28.5, UBC13 inh 1.8 and SUMO HTRF inh -3.6.
`O=C(N/N=C/c1ccccn1)c1cc(-c2ccccc2Cl)n[nH]1` gave NR3A LBD binder -31.4, HGIII-sPLA2 inh -0.7, UBC13 inh 46.7*, SUMO HTRF inh 1.0, Casp3 UBC13 ctr -2.4 and UBC13 conf 41.5.
For CCCCNS(=O)(=O)CC1NCc2cc(F)ccc21 (stereo not given) the results were HGIII-sPLA2 inh 6.9.
For COc1ccc(-c2sc3ccccc3c2C#Cc2cncn2C)cc1 the results were NR3A LBD binder -16.4, HGIII-sPLA2 inh -14.2, UBC13 inh 58.7*, Casp3 UBC13 ctr -0.6 and UBC13 conf 43.8.
`CCc1ccc(NC(=O)c2cccc(NC3=NC4CS(=O)(=O)CC4S3)c2)cc1` (stereo not given) gave NR3A LBD binder -6.7, HGIII-sPLA2 inh -4.4, UBC13 inh -2.5 and SUMO HTRF inh 12.0.
`NC1=NC[C@H](CC2CCCCC2)N1CCc1cc(C(F)(F)F)cc(C(F)(F)F)c1` gave NR3A LBD binder -1.2, HGIII-sPLA2 inh 3.3, UBC13 inh 96.7*, SUMO HTRF inh 10.0, Casp3 UBC13 ctr -0.8 and UBC13 conf 97.8*.
`C#CCN(C1CC1)S(=O)(=O)c1ccccc1Br` gave HGIII-sPLA2 inh 6.4.
Screening CCN(CC)S(=O)(=O)c1cccc(C(=O)N/N=C(\C)c2cccs2)c1 returned NR3A LBD binder -0.1, HGIII-sPLA2 inh -0.9, UBC13 inh -10.0 and SUMO HTRF inh -8.8.
For CCn1c(SCC(=O)N2c3ccccc3Sc3ccccc32)nnc1-c1ccco1 the results were NR3A LBD binder -1.1, HGIII-sPLA2 inh 1.2, UBC13 inh 2.0 and SUMO HTRF inh -10.2.
Screening Cc1occc1C(=O)N(C)Cc1nc(-c2ccccc2)no1 returned NR3A LBD binder -1.3, HGIII-sPLA2 inh -1.5, UBC13 inh 0.4 and SUMO HTRF inh 0.9.
Screening CCc1ccc(Oc2c(Cl)cnn(-c3ccc(C)cc3)c2=O)cc1 returned HGIII-sPLA2 inh 1.3.
Screening C#CCOCCOCCOCCNc1nc(N2CCN(C(=O)CCCCCCCCCCNC(=O)[C@@H](CCSC)n3cc(CCO)nn3)CC2)nc(N2CCN(C(=O)CCCCCCCCCCNC(=O)[C@H](CCC(=O)O)n3cc(CCCCCN)nn3)CC2)n1 returned NR3A LBD binder -2.5, UBC13 inh 102.1*, Casp3 UBC13 ctr -0.5 and UBC13 conf 77.4*.
For NC(=O)c1nsc(C(=O)N(c2ccc(Cl)cc2)C(C(=O)NCC2CCCO2)c2cccs2)c1N (stereo not given) the results were NR3A LBD binder -0.9, HGIII-sPLA2 inh -1.1, UBC13 inh 45.5*, SUMO HTRF inh -4.9, Casp3 UBC13 ctr 2.6 and UBC13 conf 49.5*.
For COc1cc(/C=N/NC(=O)CSCc2ccc([N+](=O)[O-])cc2)cc(OC)c1OC the results were NR3A LBD binder -1.9, HGIII-sPLA2 inh -9.4, UBC13 inh 86.4*, SUMO HTRF inh 17.4, Casp3 UBC13 ctr -0.3 and UBC13 conf 103.0*.
`C[C@H]1COc2c3ccc(I)cc3nn21` gave HGIII-sPLA2 inh 6.7.
`CC1CCC2(CCC(=O)N2CCCOC(=O)Nc2cccc(C(F)(F)F)c2)CC1` (stereo not given) gave HGIII-sPLA2 inh 1.9.
CCCCCCCCNC(C)C(O)c1ccc(SC(C)C)cc1 (stereo not given) was read as NR3A LBD binder 2.0, HGIII-sPLA2 inh 10.2, UBC13 inh 71.1*, SUMO HTRF inh 3.1, Casp3 UBC13 ctr -1.6 and UBC13 conf 74.9*.
O=C(c1ccc(S(=O)(=O)N2CCCC2)cc1)N1CCC(CN2C(=O)c3cccc4cccc(c34)C2=O)CC1 was read as NR3A LBD binder -0.4, HGIII-sPLA2 inh -5.1, UBC13 inh 90.9*, SUMO HTRF inh 8.7, Casp3 UBC13 ctr 0.3 and UBC13 conf 95.4*.
Screening C#CCOCCOCCOCCNc1nc(N2CCN(C(=O)[C@H]([C@@H](C)CC)n3cc([C@@H](N)CC(C)C)nn3)CC2)nc(N2CCN(C(=O)[C@H](Cc3cc4ccccc4[nH]3)n3cc([C@@H](N)Cc4ccc(O)cc4)nn3)CC2)n1 returned NR3A LBD binder -1.5, UBC13 inh 73.7*, SUMO HTRF inh -8.3, Casp3 UBC13 ctr 2.3 and UBC13 conf 65.9*.
Screening CCOC(=O)[C@]12CCCC=C1N(CCCOC)C(=O)[C@@H]2CC(=O)NCCCN1CCCC1=O returned HGIII-sPLA2 inh 4.2.
Screening O=C(NCCc1c[nH]c2ccccc12)OCc1cn(Cc2cc(F)cc(F)c2)nn1 returned HGIII-sPLA2 inh -78.9.
Screening Cc1onc(C(=O)N2CCN(C(c3ccc(F)cc3)c3ccc(F)cc3)CC2)c1[N+](=O)[O-] returned HGIII-sPLA2 inh -40.8.
`CCC[C@@H](CN1CCC[C@H]1CN1C(N)=NC[C@@H]1Cc1ccccc1)N1C[C@@H](Cc2ccccc2)N(CCCC2CCCC2)C1=N` gave NR3A LBD binder -4.7, UBC13 inh 64.6*, Casp3 UBC13 ctr -4.0 and UBC13 conf 58.4*.
CC(C)[C@H](CN1CCC[C@H]1CN1C(N)=NC[C@@H]1Cc1ccccc1)N1C[C@@H](Cc2ccccc2)N(CCc2ccc(Cl)c(Cl)c2)C1=N was read as NR3A LBD binder -4.0, UBC13 inh 74.8*, Casp3 UBC13 ctr 2.6 and UBC13 conf 75.8*.
